How the values were obtained:
Assay in all cases: universal protein binding microarray (PBM); transcription factors of Arabidopsis thaliana; high values mean tight binding
[1] = molecular target: T1, GST-ANAC092(1-176) (Arabidopsis thaliana, UniProt Q9FKA0 1-176); conditions: protein: recombinant; tags: GST; chain copies: 2; dsDNA, one strand shown
T1 sequence: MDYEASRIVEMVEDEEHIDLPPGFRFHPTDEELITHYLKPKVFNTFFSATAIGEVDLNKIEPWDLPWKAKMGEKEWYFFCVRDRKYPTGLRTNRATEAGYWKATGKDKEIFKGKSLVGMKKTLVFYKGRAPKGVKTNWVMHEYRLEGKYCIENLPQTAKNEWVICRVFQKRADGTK
Summary of the method: (§1)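 Binding is expressed as the normalised enrichment score (E-score). Proteins carrying a GST tag, whether NAC-domain, full-length or DNA-binding-domain forms, were induced in cells, and zinc acetate was added for zinc-finger proteins. After purification on glutathione–Sepharose 4B and quantification by A280 or anti-GST western blot, each was applied in duplicate at 200 to 500 nM final to custom all-10-mer Agilent 4 × 180K arrays made double-stranded by primer extension. Gapped and ungapped 8-mers were scored.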

[2] = molecular target: GST-NTL6(1-168) (Arabidopsis thaliana, UniProt Q9SCK6 1-168); conditions: protein: recombinant; tags: GST; chain copies: 2; dsDNA, one strand shown
GST-NTL6(1-168), sequence (Q9SCK6 1-168): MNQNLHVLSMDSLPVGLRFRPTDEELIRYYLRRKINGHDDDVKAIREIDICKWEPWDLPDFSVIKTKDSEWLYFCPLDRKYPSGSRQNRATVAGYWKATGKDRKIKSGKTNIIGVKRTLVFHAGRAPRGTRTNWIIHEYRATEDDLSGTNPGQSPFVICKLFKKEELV
Summary of the method: as §1

[3] = molecular target: T2, GST-ANAC055(1-171) (Arabidopsis thaliana, UniProt Q9LDY8 1-171); conditions: protein: recombinant; tags: GST; chain copies: 2; dsDNA, one strand shown
T2 sequence: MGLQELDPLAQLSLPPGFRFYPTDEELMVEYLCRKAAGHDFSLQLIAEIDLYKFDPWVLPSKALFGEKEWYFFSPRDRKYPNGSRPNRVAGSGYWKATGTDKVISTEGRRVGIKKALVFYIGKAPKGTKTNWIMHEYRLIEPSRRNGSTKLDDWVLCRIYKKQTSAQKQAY
Summary of the method: as §1

[4] = molecular target: T3, GST-ATAF1 NAC domain (Arabidopsis thaliana, UniProt Q39013 7-158); conditions: protein: recombinant; tags: GST; chain copies: 2; dsDNA, one strand shown
T3 sequence: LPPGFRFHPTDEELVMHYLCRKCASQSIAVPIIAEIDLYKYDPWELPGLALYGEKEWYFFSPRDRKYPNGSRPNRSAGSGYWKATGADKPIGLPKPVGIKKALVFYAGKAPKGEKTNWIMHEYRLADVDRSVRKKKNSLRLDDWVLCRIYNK
Summary of the method: as §1

[5] = molecular target: T4, GST-ANAC092(1-285) full length (Arabidopsis thaliana, UniProt Q9FKA0 1-285); conditions: protein: recombinant; tags: GST; chain copies: 2; dsDNA, one strand shown
T4 sequence: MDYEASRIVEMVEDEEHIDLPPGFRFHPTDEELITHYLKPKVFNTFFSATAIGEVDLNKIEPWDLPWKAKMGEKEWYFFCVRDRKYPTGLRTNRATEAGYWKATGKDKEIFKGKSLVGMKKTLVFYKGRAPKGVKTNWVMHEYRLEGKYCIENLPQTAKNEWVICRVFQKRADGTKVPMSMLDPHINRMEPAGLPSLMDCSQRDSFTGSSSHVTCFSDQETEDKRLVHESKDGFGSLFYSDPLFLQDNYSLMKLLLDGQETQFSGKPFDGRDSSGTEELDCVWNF
Summary of the method: as §1

[6] = molecular target: T5, GST-NST2(1-184) (Arabidopsis thaliana, UniProt Q9M274 1-184); conditions: protein: recombinant; tags: GST; chain copies: 2; dsDNA, one strand shown
T5 sequence: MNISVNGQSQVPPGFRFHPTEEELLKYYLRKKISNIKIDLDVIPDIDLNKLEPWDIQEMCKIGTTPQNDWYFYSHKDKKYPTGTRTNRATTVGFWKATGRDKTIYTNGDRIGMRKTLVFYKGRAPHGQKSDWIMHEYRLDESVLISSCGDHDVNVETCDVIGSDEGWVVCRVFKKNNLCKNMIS
Summary of the method: as §1

[7] = molecular target: T6, GST-SND1(1-203) (Arabidopsis thaliana, UniProt Q9LPI7 1-203); conditions: protein: recombinant; tags: GST; chain copies: 2; dsDNA, one strand shown
T6 sequence: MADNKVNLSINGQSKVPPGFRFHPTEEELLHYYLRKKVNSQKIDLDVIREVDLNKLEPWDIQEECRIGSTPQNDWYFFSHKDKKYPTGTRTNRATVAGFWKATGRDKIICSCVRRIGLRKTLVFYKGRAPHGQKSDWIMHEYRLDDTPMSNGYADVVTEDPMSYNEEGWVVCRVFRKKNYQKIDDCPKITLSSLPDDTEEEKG
Summary of the method: as §1

[8] = molecular target: T7, GST-VND7 NAC domain (Arabidopsis thaliana, UniProt Q9C8W9 9-158); conditions: protein: recombinant; tags: GST; chain copies: 2; dsDNA, one strand shown
T7 sequence: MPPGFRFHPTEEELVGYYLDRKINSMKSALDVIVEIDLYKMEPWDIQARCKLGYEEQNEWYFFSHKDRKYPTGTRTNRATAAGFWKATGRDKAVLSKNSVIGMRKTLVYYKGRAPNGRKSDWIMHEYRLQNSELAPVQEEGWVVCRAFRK
Summary of the method: as §1

[9] = molecular target: T8, GST-ANAC019 NAC domain (Arabidopsis thaliana, UniProt Q9C932 14-162); conditions: protein: recombinant; tags: GST; chain copies: 2; dsDNA, one strand shown
T8 sequence: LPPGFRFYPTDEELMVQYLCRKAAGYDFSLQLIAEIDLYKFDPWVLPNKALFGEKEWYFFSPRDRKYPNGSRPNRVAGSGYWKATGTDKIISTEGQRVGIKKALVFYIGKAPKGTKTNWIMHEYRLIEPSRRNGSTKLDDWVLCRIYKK
Summary of the method: as §1

[10] = molecular target: T9, GST-NTL8 NAC domain (Arabidopsis thaliana, UniProt Q9XIN7 14-156); conditions: protein: recombinant; tags: GST; chain copies: 2; dsDNA, one strand shown
T9 sequence: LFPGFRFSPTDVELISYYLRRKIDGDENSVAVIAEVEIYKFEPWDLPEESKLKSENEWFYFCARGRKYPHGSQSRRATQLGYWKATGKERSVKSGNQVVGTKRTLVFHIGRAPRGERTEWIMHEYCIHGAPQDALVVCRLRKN
Summary of the method: as §1

[11] = molecular target: T10, GST-NAP(1-166) (Arabidopsis thaliana, UniProt O49255 1-166); conditions: protein: recombinant; tags: GST; chain copies: 2; dsDNA, one strand shown
T10 sequence: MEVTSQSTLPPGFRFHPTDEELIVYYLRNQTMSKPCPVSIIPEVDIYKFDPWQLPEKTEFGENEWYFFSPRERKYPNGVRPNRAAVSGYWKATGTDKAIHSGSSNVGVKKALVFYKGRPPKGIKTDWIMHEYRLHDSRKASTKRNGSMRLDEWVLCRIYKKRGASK
Summary of the method: as §1

[12] = molecular target: GST-WRKY1(266-371) (Arabidopsis thaliana, UniProt Q9SI37 266-371); conditions: protein: recombinant; tags: GST; dsDNA, one strand shown
GST-WRKY1(266-371), sequence (Q9SI37 266-371): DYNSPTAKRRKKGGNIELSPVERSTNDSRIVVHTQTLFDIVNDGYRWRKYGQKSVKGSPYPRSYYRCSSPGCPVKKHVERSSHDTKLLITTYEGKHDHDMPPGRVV
Summary of the method: as §1

Sequence	binding signal [1] [E-score]	binding signal [2] [E-score]	binding signal [3] [E-score]	binding signal [4] [E-score]	binding signal [5] [E-score]	binding signal [6] [E-score]	binding signal [7] [E-score]	binding signal [8] [E-score]	binding signal [9] [E-score]	binding signal [10] [E-score]	binding signal [11] [E-score]	binding signal [12] [E-score]
TCGCGTAA	0.283	0.0668	0.0885	0.141	0.385	0.259	0.459	0.14				
GAAGGGAA	0.091	0.227				0.0954	0.112	0.0803	0.101	0.44		
AAACCCTC		0.141	0.134				0.101	0.1	0.0591	0.414	0.0744	
ACCCCGCC	0.271	0.182	0.123	0.253	0.264	0.213	0.32	0.241	0.295	0.284	0.1	
AGGGGAAA	0.191	0.14			0.0577		0.0998	0.132	0.112	0.412	0.101	
ATCGCGTA	0.261			0.165	0.404	0.211	0.442	0.104			0.149	
AAGCACGC	0.32			0.121	0.407	0.0521	0.21	0.0817	0.127		0.0699	
CACGCTAA	0.453	0.0834			0.471	0.224	0.415	0.112	0.226			
GAAGGAAA	0.243	0.455	0.184	0.096	0.131	0.214	0.234	0.108	0.118	0.485		
CCCCGCCC	0.325	0.319	0.178	0.262	0.343	0.297	0.378	0.273	0.329	0.372	0.0894	
AGGGTAAA	0.1	0.0852	0.0614		0.0699	0.14	0.153	0.108		0.429	0.0883	
CTAGCGTA	0.262		0.0674		0.398	0.168	0.45	0.118			0.0722	
TGACCGAA							0.0502					0.459
AGCTTTCC	0.171	0.233	0.111		0.133		0.123	0.116	0.126	0.434		
CCAAGTCA							0.0686					0.426
GGCGTCAA							0.0673					0.401
ACGCCATG	0.336				0.404	0.128	0.222	0.0848			0.154	
ACGCTTCC	0.334	0.0789	0.106	0.139	0.402	0.206	0.296	0.151	0.171		0.0721	
CCCCACCC	0.209	0.274	0.0515	0.234	0.278	0.182	0.272	0.171	0.177	0.277		
